Compound activity as filed in PubChem.
ALDH1A1 inh: ALDH1A1 (human) enzyme inhibition; 220,000 tested, 7.3% active; Potency, µM (titrated, usually from 75.3 µM), for inactives: top-dose activity, negative = inhibition, usual class: inhibitors; AID 1030; Purified ALDH1A1, NADH fluorescence, propionaldehyde substrate; active = well fitted inhibition curve with a large enough effect, not every such curve was filed as active; inconclusive = small, poorly fitted or top-dose-only effect, or another doubt; inactive = no such curve, though single readings can be large or run the other way;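 also: potency is read from the fitted curve at half-maximal effect; plate controls were no enzyme wells and a reference inhibitor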
HTT ATP protect: cytoprotection in Huntington HTT-Q103 PC12 cell model | 230,000 tested, 0.14% active | Potency, µM (doses to about 56.4 µM), for inactives: cytoprotection (ATP increase), hits mostly activators | AID 1471 | PC12 HTT-Q103 induced, cytoprotection, ATP luminescence, 40 h; also: potency is read from the fitted curve at half-maximal effect; % of control where 0% means no effect; nearly all actives have a fitted effect of over 45% in size
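Quantitative HTS on tebufenozide-induced (100 nM) PC12 cells expressing HTTQ103 exon 1–GFP; compounds tested as a concentration series; survival measured via cellular ATP.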
PNC inhibitor: perinucleolar compartment assembly inhibition; PC3M PTB-GFP, PNC prevalence imaging, 16 h; stronger effect = lower value; 140,000 tested, 3.1% active; AID 2417; activity change (PNC), negative = inhibition, % at 10 µM;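 active = readout at or below -70, meaning at least 70% loss of cells showing the perinucleolar compartment, a nuclear body marking cancer cells; inconclusive = readout between -30 and a set limit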;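 also: plate controls were DMSO wells for no effect and camptothecin positive control wells for full effect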
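PC3M cells stably expressing PTB-GFP, 750–1000 cells/well, treated 16 h at 37 °C with compound (23 nl of library stock), in duplicate. After paraformaldehyde fixation and Hoechst stain, imaged at 20x; PNC prevalence scored by image analysis.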
HTT aggregate: reduces HttQ103-GFP aggregates in PC12 cells; 220,000 tested, 1.1% active; AID 1688; PC12 HttQ103-GFP aggregates, Acumen cytometry, 40 h; Potency, µM (highest dose often 46.1 µM), without a hit: top-dose activity change, negative = inhibition, hits mostly inhibitors; also: potency is read from the fitted curve at half-maximal effect; % is scaled to controls: 0 for no effect and ±100 for the full control effect; nearly all actives have a fitted effect of over 60% in size
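Huntingtin Q103 exon 1–GFP aggregates in induced PC12 cells (100 nM tebufenozide) were quantified by cytometry from lysates, with compounds dosed in titration.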
HPGD block: HPGD (human) dehydrogenase inhibition | 150,000 tested, 4.3% active | P15428 | purified HPGD, NADH fluorescence kinetic, PGE2 substrate | Potency, µM, inactives show at the highest dose activity change, negative = inhibition, usual class: inhibitors; active = well fitted inhibition curve with a large enough effect, not every such curve was filed as active; inconclusive = small, poorly fitted or top-dose-only effect, or another doubt; inactive = no such curve, though single readings can be large or run the other way; also: potency is read from the fitted curve at half-maximal effect; % is scaled to controls: 0 for no effect and ±100 for the full control effect
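20 nM HPGD preincubated 15 min at room temperature with compound in 50 mM Tris-HCl pH 8, 0.01% Tween 20. Started with 1 mM NAD+ and 30 uM prostaglandin E2; NADH fluorescence (360/450 nm) read 5 times over 30-s intervals, last minus first.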
CBFb RUNX1 block: inhibitors of human CBF-beta and RUNX1 interaction; Potency, µM (doses to about 59.8 µM), for the others: at the top dose activity, negative = inhibition, actives largely listed as inhibitors; AlphaScreen CBFb-His/RUNX1-biotin binding, biochemical; 230,000 tested, under 10 active; Q01196+Q13951; also: % of control where 0% means no effect
Target sequence (Q01196 whole entry, looked up): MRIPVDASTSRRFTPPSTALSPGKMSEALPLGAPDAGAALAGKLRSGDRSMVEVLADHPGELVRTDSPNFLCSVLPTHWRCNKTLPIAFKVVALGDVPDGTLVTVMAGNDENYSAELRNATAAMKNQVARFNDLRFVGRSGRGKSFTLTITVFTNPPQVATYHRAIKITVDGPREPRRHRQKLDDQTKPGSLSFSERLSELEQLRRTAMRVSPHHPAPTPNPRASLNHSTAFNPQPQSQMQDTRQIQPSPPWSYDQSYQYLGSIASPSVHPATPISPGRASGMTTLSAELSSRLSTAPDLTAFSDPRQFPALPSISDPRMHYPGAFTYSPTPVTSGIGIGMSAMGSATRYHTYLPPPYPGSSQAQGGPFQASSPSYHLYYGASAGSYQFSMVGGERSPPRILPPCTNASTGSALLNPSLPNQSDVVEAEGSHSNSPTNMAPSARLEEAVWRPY
Target sequence (Q13951 whole entry, looked up): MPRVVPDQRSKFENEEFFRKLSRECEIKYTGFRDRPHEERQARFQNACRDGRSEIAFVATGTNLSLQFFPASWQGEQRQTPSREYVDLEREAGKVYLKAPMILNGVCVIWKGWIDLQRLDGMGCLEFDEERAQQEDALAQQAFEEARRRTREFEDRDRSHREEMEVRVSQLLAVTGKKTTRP
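Bead-based AlphaScreen assay; binding partners His-tagged CBF-beta and biotinylated RUNX1 at 30 nM each. Compound exposure 15 min after a 20-min protein preincubation; bead step 90 min; all steps at room temperature.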
An asterisk follows results filed as active; ? = inconclusive; . = not tested or not shown; [ ] = remark or other dose. Hits are enriched below; roughly 11% of the tested compounds scored in any of these assays. Unless noted, calls follow the shape of the dose curve; as a rule, active = well fitted curve in the direction sought with a large enough effect; inconclusive = small, poorly fitted or top-dose-only effect, or another doubt; inactive = no such curve, though single readings can be large; an effect the other way counts as inactive or inconclusive.

SMILES | ALDH1A1 inh | HTT ATP protect | PNC inhibitor | HTT aggregate | HPGD block | CBFb RUNX1 block
Cc1cc(C(=O)CSc2nc(N)cc(=O)[nH]2)c(C)n1CCc1ccc(F)cc1 | 4% | -48% | ? | ? | -6% | -10%
Cc1cccc(OCCN2C(=O)C(=O)c3cccc(C)c32)c1 | 0.16µM* | 0%[10 µM] | -16 | -16% | -15% | -4%
COC(=O)c1sc(S(=O)(=O)NCc2cccs2)c(C(=O)OC)c1C | 14µM* | 5%[10 µM] | -111* | -9% | -17% | 25%
CC1(C)CC(=O)C(=Cc2cn(CCC#N)nc2-c2ccc(F)cc2)C(=O)C1 | -1% | 26%[10 µM] | ? | -1% | 20µM* | 1%
O=C(c1ccco1)N(Cc1ccco1)c1ccc(O)cc1 | 4% | 5%[0.074 µM] | -96* | -17% | -1% | 6%
CCN(CC)S(=O)(=O)c1ccc(NC(=O)COC(=O)c2ccc(NC(=O)CC#N)cc2)cc1 | ? | -16% | . | 18% | . | -1%
O=C(NC1CCCc2ccccc21)c1ccc(CNc2c(N3CCOCC3)c(=O)c2=O)cc1 (centres undefined) | 1% | -8%[10 µM] | 31 | 18% | -10% | 3%
O=C(CSc1nnc(CNC(=O)c2cccs2)o1)NC1CCCC1 | -2% | -2%[10 µM] | -100* | -4% | -19% | 0%
O=c1cc(CN2CCN(c3ccccc3F)CC2)c2cc3c(cc2o1)CCCC3 | ? | 1.1µM* | 12 | 0.63µM* | -8% | -1%
CCOC(=O)c1ccc(Nc2c(CC)c(C)nc3ncnn23)cc1 | 3% | 23%[10 µM] | -30 | 3% | -24% | 0%
CC(=O)c1c(C)oc(C)c1CSCc1ccc(C(=O)O)o1 | ? | 7%[10 µM] | -22 | 3% | -20% | ?
Cc1ccccc1Nc1c(N)c(=O)oc2ccccc12 | -4% | -5%[10 µM] | ? | 22% | 16µM* | -2%
Cn1c(SCC(=O)Nc2ccc3nc(SCC(=O)N4CCCC4)sc3c2)nnc1-c1ccccc1 | 22µM* | -16% | -22 | 5% | 4µM* | -15%
C/C(=N\NS(=O)(=O)c1ccc(C)c([N+](=O)[O-])c1)c1cccs1 | 32µM* | -23% | . | 2% | . | -12%
CN(C)c1ncc2nc(CCc3ccccc3)c(=O)n(Cc3ccc(F)cc3)c2n1 | ? | -51% | . | . | -25% | .
Cc1cc(/C=C(\C#N)C(=O)OCC(=O)Nc2ccc(OC(F)F)cc2)c(C)n1CC(C)C | ? | -18%[1.9 µM] | -29 | -2% | ? | 0%
NNC(=O)c1cc2c(s1)CCCCCC2 | 0.35µM* | -3% | -23 | 4% | -4% | -1%
COc1cc(NC(=O)c2ccccc2)c(OC)cc1NC(=O)CN1CCN(c2ccccn2)CC1 | 16µM* | -48% | -12 | -1% | -20% | -26%
CCn1c2ccccc2c2nc3cc(S(=O)(=O)N4CCOCC4)ccc3nc21 | 1µM* | 7%[10 µM] | ? | -25% | 2µM* | 18%
c1cc2c3c(cccc3c1)C(N1CCOCC1)=N2 | . | 4%[10 µM] | . | -11%[9.22 µM] | . | -1%
COc1ccc(NS(=O)(=O)c2cccc(-c3nnc4n3CCCCC4)c2)cc1 | 17% | 5% | 4 | 18% | -9% | 0%
Nc1n[nH]c(=S)n1-c1ccc(Cl)cc1 | 1.6µM* | 1%[10 µM] | . | 0%[9.22 µM] | . | -12%
Cc1ccnc(NC(=O)CN(C)S(=O)(=O)c2cccc3nsnc23)c1 | 0% | -4% | 64 | -8% | -15% | -3%
COc1ccc(-c2nc3ccccc3c(=O)n2CCCn2ccnc2)cc1 | 14µM* | -4%[10 µM] | ? | 5% | -16% | 3%
COc1cc(NC(=S)N2CCN(c3ccccn3)CC2)c(OC)cc1Cl | ? | 4%[10 µM] | 5 | -8% | 28µM* | -4%
O=C(CSc1nc2ccccc2s1)NNC(=S)Nc1ccc(Br)cc1 | 8.9µM* | -10% | 49 | -1% | -11% | -11%
Cc1ccc(S(=O)(=O)NC(=O)Nn2c(C)nnc2C)cc1 | 16% | 1% | -80* | -4% | -8% | 10%
